Active and inactive are the calls of the source. How the source made its calls: active means hit-call score of the fitted dose curve at least 0.9, where 1 is the maximum; inactive means score below 0.9.
Tests used:
[1] = read-out: Tissue Factor, F3 (gene 2152); assay: BSK_CASM3C_TissueFactor: BioMAP Diversity Plus: CASM3C Assay for Tissue Factor Biomarker Activity (AID 2283052); conditions: primary human coronary artery smooth muscle cells; actives raise or lower the signal;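 further: cell surface tissue factor protein level read by ELISA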
[2] = read-out: Urokinase-type plasminogen activator receptor (uPAR), PLAUR (gene 5329); assay: BSK_CASM3C_uPAR: BioMAP Diversity Plus: CASM3C Assay for Urokinase-type plasminogen activator receptor (uPAR) Biomarker Activity (AID 2283054); conditions: primary human coronary artery smooth muscle cells; actives raise or lower the signal;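 further: cell-surface uPAR protein level quantified by ELISA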
[3] = read-out: Vascular cell adhesion molecule 1 (VCAM1), VCAM1 (gene 7412); assay: BSK_CASM3C_VCAM1: BioMAP Diversity Plus: CASM3C Assay for Vascular cell adhesion molecule 1 (VCAM1) Biomarker Activity (AID 2283055); conditions: primary human coronary artery smooth muscle cells; actives raise or lower the signal;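 further: VCAM-1 protein level quantified by ELISA on the cells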
[4] = read-out: Collagen III, COL3A1 (gene 1281); assay: BSK_hDFCGF_CollagenIII: BioMAP Diversity Plus: hDFCGF Assay for Collagen III Biomarker Activity (AID 2283056); conditions: primary human foreskin fibroblasts; actives raise or lower the signal
Method in brief: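 Cells: human foreskin fibroblasts, primary. Dosing followed by 24 h incubation, then ELISA for collagen III. Both increases and decreases scored relative to DMSO.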

[5] = read-out: Epidermal growth factor receptor (EGFR), EGFR (gene 1956); assay: BSK_hDFCGF_EGFR: BioMAP Diversity Plus: hDFCGF Assay for Epidermal growth factor receptor (EGFR) Biomarker Activity (AID 2283057); conditions: primary human foreskin fibroblasts; actives raise or lower the signal
Method in brief: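 Measured by ELISA: EGFR levels on primary human foreskin fibroblasts 24 h after chemical treatment, analysed relative to DMSO with bidirectional fitting.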

[6] = read-out: Interleukin-8 (IL8), CXCL8 (gene 3576); assay: BSK_hDFCGF_IL8: BioMAP Diversity Plus: hDFCGF Assay for Interleukin-8 (IL8) Biomarker Activity (AID 2283058); conditions: primary human foreskin fibroblasts; actives raise or lower the signal
Method in brief: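 IL-8 levels from compound-treated primary human fibroblasts were read by ELISA at 24 h, with DMSO serving as baseline for bidirectional fitting.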

[7] = BSK_hDFCGF_Proliferation: Cell Proliferation Assessment in the BioMAP Diversity Plus: hDFCGF Assay (AID 2283059); conditions: primary human foreskin fibroblasts;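 further: curves fitted for both rise and fall of signal versus DMSO baseline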
Method in brief: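 Sub-confluent human foreskin fibroblast cultures receive test chemical […]. Relative cell number is quantified by sulforhodamine B staining (0.1%, after 10% TCA fixation) at 560 nm, with bidirectional fitting referenced to DMSO.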

[8] = read-out: Macrophage colony-stimulating factor (MCSF), CSF1 (gene 1435); assay: BSK_hDFCGF_MCSF: BioMAP Diversity Plus: hDFCGF Assay for Macrophage colony-stimulating factor (MCSF) Biomarker Activity (AID 2283060); conditions: primary human foreskin fibroblasts; actives raise or lower the signal
Method in brief: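 M-CSF levels, determined by ELISA, are taken at 24 h after dosing human skin fibroblasts. Responses in either direction are fitted with DMSO serving as the baseline.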

[9] = BSK_hDFCGF_SRB: Viability Assessment in the BioMAP Diversity Plus: hDFCGF Assay (AID 2283061); conditions: primary human foreskin fibroblasts;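 further: cells exposed to compound for 24 h before the read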
Method in brief: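 Cells were dosed with test chemical, cultured 24 h, fixed with 10% TCA, then stained with 0.1% SRB and read at 560 nm. The fibroblasts were human foreskin primary cells, and DMSO served as baseline.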

[10] = read-out: TIMP metallopeptidase inhibitor 1 (TIMP1), TIMP1 (gene 7076); assay: BSK_hDFCGF_TIMP1: BioMAP Diversity Plus: hDFCGF Assay for TIMP metallopeptidase inhibitor 1 (TIMP1) Biomarker Activity (AID 2283062); conditions: primary human foreskin fibroblasts; actives raise or lower the signal
Method in brief: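 Fibroblasts from human foreskin are treated with test chemical and harvested at 24 h. TIMP-1 is quantified by ELISA, and gain or loss of signal is scored against DMSO.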

[11] = read-out: Monokine induced gamma interferon (MIG), CXCL9 (gene 4283); assay: BSK_hDFCGF_MIG: BioMAP Diversity Plus: hDFCGF Assay for Monokine induced gamma interferon (MIG) Biomarker Activity (AID 2283063); conditions: primary human foreskin fibroblasts; actives raise or lower the signal
Method in brief: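 MIG signal, determined by ELISA, reflects 24 h chemical exposure of human skin primary fibroblasts. DMSO serves as negative control and baseline.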

[12] = read-out: Matrix Metallopeptidase 1 (MMP1), MMP1 (gene 4312); assay: BSK_hDFCGF_MMP1: BioMAP Diversity Plus: hDFCGF Assay for Matrix Metallopeptidase 1 (MMP1) Biomarker Activity (AID 2283064); conditions: primary human foreskin fibroblasts; actives raise or lower the signal
Method in brief: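 Primary human foreskin fibroblasts in the hDFCGF system were dosed with test chemical, and MMP1 was measured by ELISA 24 h later. Values come from bidirectional curve fitting against the DMSO baseline.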

[13] = read-out: Vascular cell adhesion molecule 1 (VCAM1), VCAM1 (gene 7412); assay: BSK_hDFCGF_VCAM1: BioMAP Diversity Plus: hDFCGF Assay for Vascular cell adhesion molecule 1 (VCAM1) Biomarker Activity (AID 2283065); conditions: primary human foreskin fibroblasts; actives raise or lower the signal;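 on AC50: VCAM-1 protein level quantified by ELISA after 24 h chemical exposure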
Method in brief: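 Cells are dosed, cultured for 24 h, then VCAM-1 is quantified by ELISA; signal increases and decreases are both fitted relative to DMSO.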

[14] = read-out: Plasminogen activator inhibitor-1 (PAI1), SERPINE1 (gene 5054); assay: BSK_hDFCGF_PAI1: BioMAP Diversity Plus: hDFCGF Assay for Plasminogen activator inhibitor-1 (PAI1) Biomarker Activity (AID 2283066); conditions: primary human foreskin fibroblasts; actives raise or lower the signal
Method in brief: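 PAI-1 levels, determined by ELISA, served as the endpoint in human foreskin fibroblast cultures exposed to compound for 24 h, with DMSO as baseline.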

[15] = read-out: Intercellular Adhesion Molecule 1 (ICAM1), ICAM1 (gene 3383); assay: BSK_KF3CT_ICAM1: BioMAP Diversity Plus: KF3CT Assay for Intercellular Adhesion Molecule 1 (ICAM1) Biomarker Activity (AID 2283067); conditions: primary human keratinocytes with fibroblasts; actives raise or lower the signal
Method in brief: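 Dose the keratinocyte/fibroblast co-culture, wait 24 h, measure ICAM-1 by ELISA, then fit increases or decreases against DMSO. Cytotoxicity is checked in parallel cultures by SRB total-protein staining.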

[16] = read-out: Interferon-gamma inducible Protein 10 (IP10), CXCL10 (gene 3627); assay: BSK_KF3CT_IP10: BioMAP Diversity Plus: KF3CT Assay for Interferon-gamma inducible Protein 10 (IP10) Biomarker Activity (AID 2283068); conditions: primary human keratinocytes with fibroblasts; actives raise or lower the signal
Method in brief: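 ELISA read-out of IP-10 after 24 h chemical dosing of human skin primary co-culture (keratinocytes, foreskin fibroblasts). Gain or loss of signal relative to DMSO, bidirectional curve fit.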

[17] = BSK_KF3CT_SRB: Viability Assessment in the BioMAP Diversity Plus: KF3CT Assay (AID 2283069); conditions: primary human keratinocytes with fibroblasts;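 further: total protein by sulforhodamine B staining as a cytotoxicity measure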
Method in brief: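 Human primary keratinocyte plus foreskin fibroblast co-culture exposed to chemicals for 24 h. Total protein measured by 0.1% sulforhodamine B staining after 10% TCA fixation, read at 560 nm; bidirectional fitting versus DMSO baseline.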

[18] = read-out: Interleukin-1 alpha (IL1a), IL1A (gene 3552); assay: BSK_KF3CT_IL1a: BioMAP Diversity Plus: KF3CT Assay for Interleukin-1 alpha (IL1a) Biomarker Activity (AID 2283070); conditions: primary human keratinocytes with fibroblasts; actives raise or lower the signal
Method in brief: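 Human keratinocyte plus foreskin fibroblast primary co-culture, sampled 24 h after chemical dosing. IL-1a measured by ELISA; responses fitted bidirectionally against DMSO baseline (negative control), so gain or loss of signal both count.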

[19] = read-out: TIMP metallopeptidase inhibitor 2 (TIMP2), TIMP2 (gene 7077); assay: BSK_KF3CT_TIMP2: BioMAP Diversity Plus: KF3CT Assay for TIMP metallopeptidase inhibitor 2 (TIMP2) Biomarker Activity (AID 2283071); conditions: primary human keratinocytes with fibroblasts; actives raise or lower the signal
Method in brief: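 Keratinocyte–fibroblast co-culture, 24 h exposure; TIMP-2 ELISA, DMSO-normalised bidirectional fit. Parallel SRB (0.1%, TCA-fixed, 560 nm) total-protein staining gauges cytotoxicity.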

Measured: AC50

CN(C)C(=S)SC(=S)N(C)C
inactive: [1] | [2] | [9] | [16] | [17] | [18] | [19]
active: [3] 19.9 µM | [4] 15.2 µM | [5] 19.9 µM | [6] 39.1 µM | [7] 30.2 µM | [8] 31.4 µM | [10] 37.8 µM | [11] 34.4 µM | [12] 36.2 µM | [13] 31.2 µM | [14] 19.9 µM | [15] 27.3 µM

CCCCN(CCCC)C(=O)N(CCCC)CCCC
inactive: [5] | [6]
active: [1] 11.7 µM | [2] 20 µM | [3] 12.8 µM | [4] 7.43 µM | [7] 3.96 µM | [8] 9.49 µM | [9] 10.3 µM | [10] 9.64 µM | [11] 11.9 µM | [12] 11.5 µM | [13] 9.04 µM | [14] 11 µM | [15] 8.66 µM | [16] 11 µM | [17] 8.91 µM | [18] 10.5 µM | [19] 4.62 µM

Clc1cc(Cl)c(-c2c(Cl)c(Cl)cc(Cl)c2Cl)cc1Cl
active: [4] 4.19 µM | [6] 15.8 µM | [7] 3.7 µM | [8] 8.48 µM | [9] 14.7 µM | [10] 10 µM | [12] 18.5 µM | [13] 14.5 µM | [14] 2.94 µM | [16] 15.5 µM | [17] 13.7 µM | [18] 2.95 µM | [19] 6.63 µM
inactive: [1] | [2] | [3] | [5] | [11] | [15]

C=C(C)[C@H]1CC=C(C)C(=O)C1
inactive: all assays above

CS(=O)(=O)c1ccc(C2=C(c3ccccc3)C(=O)OC2)cc1
active: [16] 0.0374 µM
inactive: all other assays above

Reference: PubChem BioAssay (EPA / NIEHS)
